The source of these data is PubChem BioAssay (NCATS).

SMILES strings stand for the structures. Results filed as inconclusive are left out. A call without a number means that no potency is given here. Activity calls are given as the source filed them. The call rests on the fitted dose curve.

The nature of this test: S16 Schwann cell PMP22 intronic element beta-lactamase assay (AID 624044). Further: nearly all actives have a fitted effect of over 15% in size. The conditions noted are these: S16 rat Schwann cells, PMP22 element beta-lactamase FRET, 24 h; series mostly up to 38.3 µM. The method, boiled down: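 Rat S16 Schwann cells with beta-Lac driven by a PMP22 intronic element, compound-treated 24 h at 37 °C. LiveBLAzer FRET B/G read: 460 nm normalized to potassium clavulanate vs DMSO; 535 nm FRET as viability; concentration-effect curves classified.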
For the compound `CCC(N)Cc1c[nH]c2ccccc12` (configuration not stated), the Potency entry was “inactive”.
Take `CC[N+](C)(CC)CCOC(=O)C(O)(c1ccccc1)c1ccccc1`: the Potency entry is “inactive”.
The value for `C[N+]1(C)CCCCC1COC(=O)C(O)(c1ccccc1)c1ccccc1` (configuration not stated) was “inactive”; that for `Clc1ccc(C2(Cn3cncn3)OCCO2)c(Cl)c1` was “inactive”; that for `FC(F)OC(F)(F)C(F)Cl` (configuration not stated) was “inactive”.
The value for `O=P(O)(O)C(Cl)(Cl)P(=O)(O)O` was “inactive”; that for `CCCCCCCCCC(=O)O[C@H]1CC[C@H]2[C@@H]3CCC4=CC(=O)CC[C@]4(C)[C@H]3CC[C@]12C` was “inactive”; that for `CN1C2CCC1CC(OC(c1ccccc1)c1ccc(Cl)cc1)C2` (configuration not stated) was “inactive”.
As for `CCC1(c2ccccc2)C(=O)NC(=O)N(C(=O)c2ccccc2)C1=O` (configuration not stated), the entry is “inactive”; as for `CNC(C)C(O)c1ccc(O)cc1` (configuration not stated), “inactive”.
With `O=C1CN(O)C(c2ccccc2)=c2cc(Cl)ccc2=N1`, the Potency result is “inactive”.
`CCON=O`: the Potency entry is “inactive”.
`CCC(=O)O[C@@](Cc1ccccc1)(c1ccccc1)[C@@H](C)CN(C)C`: the Potency result was “inactive”.
The value for `CCC(C)(S(=O)(=O)CC)S(=O)(=O)CC` was “inactive”; that for `O=c1[nH]cc(N(CCCl)CCCl)c(=O)[nH]1` was “inactive”.
`O=C1CC[C@@]2(O)C3Cc4ccc(O)c5c4C2(CCN3CC2CC2)[C@H]1O5` (some centres not stated): the Potency result is “inactive”.
The value for `OC(c1ccccc1)(c1ccccc1)C1CN2CCC1CC2` (configuration not stated) was “inactive”; that for `O=S(=O)(O)c1cc(O)ccc1O` was “inactive”; that for `C[C@@H](Cc1ccccc1)NCCC(c1ccccc1)c1ccccc1` was “inactive”.
Take `Cn1sc(Cl)cc1=O`: the Potency entry was “inactive”.
For the compound `CCC1C(C)=NN=C(c2ccc(OC)c(OC)c2)c2cc(OC)c(OC)cc21` (configuration not stated), the Potency result was “inactive”.
As for `CCC1(CC)C(=O)NC(=O)N(C)C1=O`, the entry is “inactive”.
